Targets with a hit are over-represented here; the source holds about 7,900 in all. About 0.6% of all pairs of compound and target were hits. Unmarked numbers belong to inactive results.
Experiments:
Assay in all cases: log2 fold change, soluble protein after heating vs DMSO (PISA); higher = thermal stabilisation; K562 cells, 10 uM, 30 min; active = over 0.2 and 3.5 SD of the protein, either way, in both replicates (recomputed)
[1] = compound: COC1=CC=C(C=C1)CN2C=CC3=C2C=C(C=C3)C(=O)NO
Procedure, shortened: (§1)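 Soluble protein was quantified by TMTpro 16plex LC-MS/MS after channel sums were equalised. It was obtained as the supernatant after 21,000xg for 90 min from pooled aliquots of K562 cells (2×10^6 cells/mL, 10 μM compound, 30 min) heated for 3 min across 48°C-58°C and extracted in PBS with 0.5% NP-40 at 4°C. Thermal stability values are relative to control samples and come from duplicates. They are given as log2 fold changes.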

filanesib = compound: CON(C)C(=O)N1N=C(c2cc(F)ccc2F)S[C@@]1(CCCN)c1ccccc1 [filanesib]
Procedure, shortened: as §1

zotarolimus = compound: CO[C@H]1C[C@@H]2CC[C@@H](C)[C@@](O)(O2)C(=O)C(=O)N2CCCC[C@H]2C(=O)O[C@H]([C@H](C)C[C@@H]2CC[C@H](n3cnnn3)[C@H](OC)C2)CC(=O)[C@H](C)/C=C(\C)[C@@H](O)[C@@H](OC)C(=O)[C@H](C)C[C@H](C)/C=C/C=C/C=C/1C [zotarolimus]
Procedure, shortened: as §1

idasanutlin = compound: COc1cc(C(=O)O)ccc1NC(=O)[C@@H]1N[C@@H](CC(C)(C)C)[C@](C#N)(c2ccc(Cl)cc2F)[C@H]1c1cccc(Cl)c1F [idasanutlin]
Procedure, shortened: as §1

alisertib = compound: COc1cc(Nc2ncc3c(n2)-c2ccc(Cl)cc2C(c2c(F)cccc2OC)=NC3)ccc1C(=O)O [alisertib]
Procedure, shortened: as §1

[2] = compound: COc1cc2nc(-c3cc(F)ccc3O)nc(N[C@@H]3CNC[C@H]3C(C)(C)O)c2cc1OC
Procedure, shortened: as §1

gefitinib = compound: COc1cc2ncnc(Nc3ccc(F)c(Cl)c3)c2cc1OCCCN1CCOCC1 [gefitinib]
Procedure, shortened: as §1

[3] = compound: COc1cccc2cc(-c3nc([C@H]4CC[C@H](C(=O)O)CC4)n4ncnc(N)c34)[nH]c12
Procedure, shortened: as §1

lapatinib = compound: CS(=O)(=O)CCNCc1ccc(-c2ccc3ncnc(Nc4ccc(OCc5cccc(F)c5)c(Cl)c4)c3c2)o1 [lapatinib]
Procedure, shortened: as §1

pictilisib = compound: CS(=O)(=O)N1CCN(Cc2cc3nc(-c4cccc5[nH]ncc45)nc(N4CCOCC4)c3s2)CC1 [pictilisib]
Procedure, shortened: as §1

[4] = compound: CS(=O)(=O)c1ccc(-c2cnc(N)c(C(=O)Nc3ccccc3)n2)cc1
Procedure, shortened: as §1

crizotinib = compound: C[C@@H](Oc1cc(-c2cnn(C3CCNCC3)c2)cnc1N)c1c(Cl)ccc(F)c1Cl [crizotinib]
Procedure, shortened: as §1

[5] = compound: C[C@@H]1COCCN1C2=NC(=NC(=C2)C3(CC3)S(=O)(=O)C)C4=C5C=CNC5=CC=C4
Procedure, shortened: as §1

[6] = compound: C[C@H](C1=CC=C(C=C1)C(=O)NC2=C3C=CNC3=NC=C2)N
Procedure, shortened: as §1

duvelisib = compound: C[C@H](Nc1ncnc2nc[nH]c12)c1cc2cccc(Cl)c2c(=O)n1-c1ccccc1 [duvelisib]
Procedure, shortened: as §1

gandotinib = compound: Cc1cc(Nc2cc(CN3CCOCC3)c3nc(C)c(Cc4ccc(Cl)cc4F)n3n2)n[nH]1 [gandotinib]
Procedure, shortened: as §1

tozasertib = compound: Cc1cc(Nc2cc(N3CCN(C)CC3)nc(Sc3ccc(NC(=O)C4CC4)cc3)n2)n[nH]1 [tozasertib]
Procedure, shortened: as §1

[7] = compound: Cc1cc(SCc2sc(-c3ccc(C(F)(F)F)cc3)nc2C)ccc1OCC(=O)O
Procedure, shortened: as §1

doramapimod = compound: Cc1ccc(-n2nc(C(C)(C)C)cc2NC(=O)Nc2ccc(OCCN3CCOCC3)c3ccccc23)cc1 [doramapimod]
Procedure, shortened: as §1

ispinesib = compound: Cc1ccc(C(=O)N(CCCN)[C@@H](c2nc3cc(Cl)ccc3c(=O)n2Cc2ccccc2)C(C)C)cc1 [ispinesib]
Procedure, shortened: as §1

Chain of UniProt P52657 (P52657 whole entry, looked up): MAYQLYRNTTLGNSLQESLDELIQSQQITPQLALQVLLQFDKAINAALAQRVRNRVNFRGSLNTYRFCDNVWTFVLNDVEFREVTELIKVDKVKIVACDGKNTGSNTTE
Chain of UniProt P05362 (P05362 whole entry, looked up): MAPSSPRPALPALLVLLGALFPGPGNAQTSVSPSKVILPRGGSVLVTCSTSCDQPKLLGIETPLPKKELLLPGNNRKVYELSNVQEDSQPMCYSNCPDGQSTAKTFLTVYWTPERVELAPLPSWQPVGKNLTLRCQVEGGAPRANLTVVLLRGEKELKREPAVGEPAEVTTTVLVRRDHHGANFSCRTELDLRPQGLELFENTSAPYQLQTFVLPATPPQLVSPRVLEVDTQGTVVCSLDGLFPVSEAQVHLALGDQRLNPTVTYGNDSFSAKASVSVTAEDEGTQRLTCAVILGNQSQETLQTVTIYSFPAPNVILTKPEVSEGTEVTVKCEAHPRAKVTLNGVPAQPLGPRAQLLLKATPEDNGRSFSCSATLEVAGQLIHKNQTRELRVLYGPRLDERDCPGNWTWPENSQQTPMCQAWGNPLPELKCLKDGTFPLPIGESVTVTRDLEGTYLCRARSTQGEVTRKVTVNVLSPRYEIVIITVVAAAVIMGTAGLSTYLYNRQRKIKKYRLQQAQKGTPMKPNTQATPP
Chain of UniProt Q92769 (Q92769 whole entry, looked up): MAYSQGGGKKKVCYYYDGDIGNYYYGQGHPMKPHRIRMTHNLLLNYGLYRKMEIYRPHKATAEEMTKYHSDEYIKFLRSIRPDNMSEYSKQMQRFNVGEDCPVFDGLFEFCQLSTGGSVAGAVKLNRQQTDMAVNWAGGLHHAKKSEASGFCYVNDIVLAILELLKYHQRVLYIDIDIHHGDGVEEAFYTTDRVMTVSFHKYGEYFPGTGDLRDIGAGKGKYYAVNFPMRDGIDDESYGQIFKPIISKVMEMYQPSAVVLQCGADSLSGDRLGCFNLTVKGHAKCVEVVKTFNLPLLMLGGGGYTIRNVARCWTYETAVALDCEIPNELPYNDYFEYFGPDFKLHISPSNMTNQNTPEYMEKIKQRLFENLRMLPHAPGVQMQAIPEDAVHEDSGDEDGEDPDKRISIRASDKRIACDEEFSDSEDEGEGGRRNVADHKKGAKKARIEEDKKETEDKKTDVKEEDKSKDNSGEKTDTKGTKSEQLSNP
Chain of UniProt Q86UL3 (Q86UL3 whole entry, looked up): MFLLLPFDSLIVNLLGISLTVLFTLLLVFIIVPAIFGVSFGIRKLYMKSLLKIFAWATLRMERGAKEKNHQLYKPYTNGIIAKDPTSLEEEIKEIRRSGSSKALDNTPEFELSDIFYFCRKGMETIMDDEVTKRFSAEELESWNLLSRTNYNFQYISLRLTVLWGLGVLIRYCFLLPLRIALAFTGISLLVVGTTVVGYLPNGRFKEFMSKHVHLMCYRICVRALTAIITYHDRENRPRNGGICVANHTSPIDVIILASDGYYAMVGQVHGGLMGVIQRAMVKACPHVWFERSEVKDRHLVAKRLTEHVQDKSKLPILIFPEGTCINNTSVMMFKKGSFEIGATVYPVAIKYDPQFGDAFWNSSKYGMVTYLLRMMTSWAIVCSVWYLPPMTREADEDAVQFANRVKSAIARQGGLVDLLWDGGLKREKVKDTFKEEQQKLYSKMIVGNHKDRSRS
Chain of UniProt Q92947 (Q92947 whole entry, looked up): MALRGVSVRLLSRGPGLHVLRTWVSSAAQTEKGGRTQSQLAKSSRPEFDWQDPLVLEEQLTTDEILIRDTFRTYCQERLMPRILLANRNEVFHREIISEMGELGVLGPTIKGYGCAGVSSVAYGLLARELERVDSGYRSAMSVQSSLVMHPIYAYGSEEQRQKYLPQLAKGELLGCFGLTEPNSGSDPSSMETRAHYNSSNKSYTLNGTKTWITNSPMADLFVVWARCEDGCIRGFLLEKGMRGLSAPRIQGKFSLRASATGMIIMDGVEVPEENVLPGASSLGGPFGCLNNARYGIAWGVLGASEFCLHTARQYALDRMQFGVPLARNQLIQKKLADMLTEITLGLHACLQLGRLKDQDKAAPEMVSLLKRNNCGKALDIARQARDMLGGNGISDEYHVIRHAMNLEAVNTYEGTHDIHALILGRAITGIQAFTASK
Chain of UniProt Q92664 (Q92664 whole entry, looked up): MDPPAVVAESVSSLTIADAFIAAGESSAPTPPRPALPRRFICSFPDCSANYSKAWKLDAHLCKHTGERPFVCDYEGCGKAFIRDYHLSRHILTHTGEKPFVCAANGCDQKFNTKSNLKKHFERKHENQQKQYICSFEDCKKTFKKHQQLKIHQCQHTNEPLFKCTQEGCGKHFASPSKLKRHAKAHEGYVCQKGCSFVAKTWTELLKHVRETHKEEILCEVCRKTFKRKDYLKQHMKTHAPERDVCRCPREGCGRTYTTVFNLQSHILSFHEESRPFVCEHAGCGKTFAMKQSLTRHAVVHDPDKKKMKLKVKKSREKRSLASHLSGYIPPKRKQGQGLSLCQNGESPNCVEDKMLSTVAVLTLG
Chain of UniProt Q9UK99 (Q9UK99 whole entry, looked up): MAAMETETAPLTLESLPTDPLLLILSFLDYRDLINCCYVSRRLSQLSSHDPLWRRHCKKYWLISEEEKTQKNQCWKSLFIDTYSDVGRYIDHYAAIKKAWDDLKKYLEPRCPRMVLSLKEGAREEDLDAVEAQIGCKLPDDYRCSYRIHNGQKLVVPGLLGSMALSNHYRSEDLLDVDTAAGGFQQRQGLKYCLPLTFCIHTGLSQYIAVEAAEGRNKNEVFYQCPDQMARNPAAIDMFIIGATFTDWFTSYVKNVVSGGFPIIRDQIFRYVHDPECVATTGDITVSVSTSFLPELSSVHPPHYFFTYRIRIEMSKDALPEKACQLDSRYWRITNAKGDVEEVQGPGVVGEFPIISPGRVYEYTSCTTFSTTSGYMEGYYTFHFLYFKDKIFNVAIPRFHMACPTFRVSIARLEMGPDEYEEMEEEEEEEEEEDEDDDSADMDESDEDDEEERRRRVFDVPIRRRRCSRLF
Chain of UniProt P00367 (P00367 whole entry, looked up): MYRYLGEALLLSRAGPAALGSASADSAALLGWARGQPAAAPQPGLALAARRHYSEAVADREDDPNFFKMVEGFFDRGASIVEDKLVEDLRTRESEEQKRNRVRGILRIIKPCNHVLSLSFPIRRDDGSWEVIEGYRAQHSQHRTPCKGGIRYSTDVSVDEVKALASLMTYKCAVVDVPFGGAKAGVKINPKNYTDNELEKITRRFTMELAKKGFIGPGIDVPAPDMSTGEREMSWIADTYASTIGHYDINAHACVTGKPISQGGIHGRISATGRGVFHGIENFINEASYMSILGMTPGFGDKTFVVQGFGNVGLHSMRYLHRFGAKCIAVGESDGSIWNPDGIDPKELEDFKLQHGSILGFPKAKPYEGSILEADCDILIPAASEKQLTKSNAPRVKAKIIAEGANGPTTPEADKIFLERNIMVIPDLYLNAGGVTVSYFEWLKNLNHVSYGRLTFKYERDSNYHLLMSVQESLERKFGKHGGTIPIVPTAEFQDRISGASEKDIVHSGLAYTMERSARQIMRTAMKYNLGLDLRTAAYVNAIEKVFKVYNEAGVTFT
Chain of UniProt Q14C86 (Q14C86 whole entry, looked up): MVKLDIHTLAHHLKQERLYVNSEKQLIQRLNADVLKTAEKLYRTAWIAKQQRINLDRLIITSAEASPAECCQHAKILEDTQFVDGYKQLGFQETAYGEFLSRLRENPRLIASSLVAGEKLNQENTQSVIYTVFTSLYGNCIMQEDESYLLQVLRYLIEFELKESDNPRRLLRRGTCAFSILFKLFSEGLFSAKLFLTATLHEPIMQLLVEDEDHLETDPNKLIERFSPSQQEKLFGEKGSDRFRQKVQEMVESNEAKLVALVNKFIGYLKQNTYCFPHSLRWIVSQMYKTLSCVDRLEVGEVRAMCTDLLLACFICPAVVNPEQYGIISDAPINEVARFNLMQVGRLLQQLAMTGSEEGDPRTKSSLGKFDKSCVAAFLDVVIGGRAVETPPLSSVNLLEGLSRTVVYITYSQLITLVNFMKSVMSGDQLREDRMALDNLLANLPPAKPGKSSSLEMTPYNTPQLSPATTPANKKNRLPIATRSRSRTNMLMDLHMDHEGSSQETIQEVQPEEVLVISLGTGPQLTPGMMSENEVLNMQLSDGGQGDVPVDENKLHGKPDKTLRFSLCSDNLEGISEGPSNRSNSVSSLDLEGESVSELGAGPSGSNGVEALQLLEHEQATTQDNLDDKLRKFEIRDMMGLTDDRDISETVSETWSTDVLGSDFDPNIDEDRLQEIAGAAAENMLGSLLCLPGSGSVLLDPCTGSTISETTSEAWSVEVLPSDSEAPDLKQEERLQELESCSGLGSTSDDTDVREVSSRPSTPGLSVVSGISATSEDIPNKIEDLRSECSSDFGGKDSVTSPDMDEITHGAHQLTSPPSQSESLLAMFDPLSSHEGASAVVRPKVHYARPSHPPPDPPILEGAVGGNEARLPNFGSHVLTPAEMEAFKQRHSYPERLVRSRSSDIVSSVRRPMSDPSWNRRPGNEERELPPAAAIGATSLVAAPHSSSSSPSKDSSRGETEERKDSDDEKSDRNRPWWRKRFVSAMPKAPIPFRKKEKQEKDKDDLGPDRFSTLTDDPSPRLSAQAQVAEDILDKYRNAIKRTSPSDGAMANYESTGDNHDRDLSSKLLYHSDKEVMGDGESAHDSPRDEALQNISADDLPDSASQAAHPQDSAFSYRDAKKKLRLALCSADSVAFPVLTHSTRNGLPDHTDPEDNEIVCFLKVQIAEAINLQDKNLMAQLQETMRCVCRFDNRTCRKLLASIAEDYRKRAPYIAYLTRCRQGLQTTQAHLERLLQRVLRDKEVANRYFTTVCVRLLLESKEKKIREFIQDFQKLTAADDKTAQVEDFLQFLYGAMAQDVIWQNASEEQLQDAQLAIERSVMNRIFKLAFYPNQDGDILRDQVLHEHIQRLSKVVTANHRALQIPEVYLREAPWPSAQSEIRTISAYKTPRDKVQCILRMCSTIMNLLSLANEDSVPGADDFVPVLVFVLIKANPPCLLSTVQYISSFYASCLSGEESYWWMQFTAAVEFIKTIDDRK

Row | Target | log2 fold change [1] | log2 fold change (filanesib) | log2 fold change (zotarolimus) | log2 fold change (idasanutlin) | log2 fold change (alisertib) | log2 fold change [2] | log2 fold change (gefitinib) | log2 fold change [3] | log2 fold change (lapatinib) | log2 fold change (pictilisib) | log2 fold change [4] | log2 fold change (crizotinib) | log2 fold change [5] | log2 fold change [6] | log2 fold change (duvelisib) | log2 fold change (gandotinib) | log2 fold change (tozasertib) | log2 fold change [7] | log2 fold change (doramapimod) | log2 fold change (ispinesib)
1 | HEATR5B (UniProt Q9P2D3) | -0.006 | -0.005 | -0.071 | 0 | 0.006 | 0.039 | -0.045 | 0.033 | 0.018 | -0.065 | 0.055 | -0.058 | -0.11 | 0.103 | -0.026 | -0.039 | -0.019 | 0.036 | -0.015 | -0.021
2 | H2AZ1 (UniProt P0C0S5) | 0.05 | 0.353 | -0.113 | 0.266 | 0.039 | -0.046 | 0.121 | -0.161 | 0 | -0.09 | -0.027 | -0.062 | -0.47 | 0.345 | -0.09 | -0.006 | -0.146 | -0.084 | 0.178 | -0.147
3 | GLUD1 (UniProt P00367) | -0.012 | -0.118 | -0.007 | -0.047 | -0.039 | -0.001 | 0.076 | 0.057 | 0.178 | 0.367 (active) | 0.16 | -0.016 | 0.058 | 0.005 | 0.006 | 0.141 | -0.071 | -0.057 | 0.048 | -0.048
4 | FRA10AC1 isoform 3 (UniProt Q70Z53) | -0.022 | 0.179 | -0.049 | -0.319 | -0.033 | 0.068 | 0 | -0.005 | -0.064 | -0.11 | -0.082 | 0.201 | 0.059 | 0.029 | 0.07 | 0.189 | -0.123 | -0.116 | -0.044 | 
5 | GAPVD1 isoform 6 (UniProt Q14C86) | 0.003 | 0.033 | 0.055 | -0.021 | 0.047 | -0.048 | -0.013 | -0.068 | 0.041 | -0.025 | -0.012 | -0.145 | 0.017 | 0.075 | -0.058 | -0.081 | 0.061 | 0.147 | 0.038 | -0.133
6 | FOXK1 (UniProt P85037) | -0.002 | 0.361 | 1 (active) | -0.123 | -0.038 | 0.526 | 0.516 | 0.774 | 0.085 | 0.584 | -1.1 (active) | 0.336 | 0.897 | -0.482 | 0.582 | -1.34 (active) | 0.127 | -0.148 | -0.126 | 0.373
7 | HDAC2 (UniProt Q92769) | -0.144 | 0.029 | 0.008 | 0.008 | -0.041 | 0 | 0.007 | 0.017 | 0.063 | 0.024 | -0.01 | 0.08 | -0.02 | -0.046 | 0.022 | 0.003 | -0.002 | -0.029 | 0.011 | 0.072
8 | FNTA (UniProt P49354) | 0.162 | 0.069 | 0.019 | -0.062 | -0.074 | -0.01 | 0.056 | 0.044 | 0.04 | -0.005 | 0.073 | 0.069 | 0.077 | -0.005 | 0.014 | 0.057 | -0.017 | -0.014 | -0.043 | 0.06
9 | GCDH (UniProt Q92947) | 0.02 | -0.081 | 0.027 | -0.066 | -0.066 | -0.011 | 0.042 | 0.016 | -0.004 | -0.02 | 0.004 | 0.058 | 0.112 | -0.032 | 0.098 | 0.076 | -0.107 | -0.021 | -0.012 | 0.041
10 | FBXO3 (UniProt Q9UK99) | 0.011 | -0.053 | -0.022 | 0.032 | -0.071 | -0.013 | 0.011 | 0.025 | 0.028 | -0.023 | 0.055 | 0.005 | -0.095 | 0.008 | -0.025 | -0.112 | -0.046 | -0.025 | -0.003 | 0.082
11 | GTF2A2 (UniProt P52657) | -0.067 | -0.043 | -0.006 | -0.036 | 0.018 | 0.044 | -0.028 | 0.032 | -0.042 | 0.041 | 0.022 | 0.11 | 0.102 | 0.015 | 0.067 | -0.005 | 0.031 | -0.076 | -0.034 | 0.023
12 | ICAM1 (UniProt P05362) | -0.018 | 0.132 | -0.038 | 0.042 | 0.002 | 0.08 | 0.029 | 0.104 | -0.028 | 0 | 0.052 | 0.142 | 0.026 | -0.069 | 0.024 | -0.134 | -0.062 | -0.054 | -0.012 | 0.121
13 | GCC2 (UniProt Q8IWJ2) | -0.037 | 0.137 | 0.074 | 0.065 | -0.046 | -0.037 | 0.024 | -0.11 | 0.056 | 0.014 | 0.04 | -0.01 | -0.104 | 0.246 | -0.007 | 0.081 | 0.113 | 0.048 | 0.136 | -0.173
14 | GPAT4 (UniProt Q86UL3) | -0.034 | -0.024 | 0.055 | -0.093 | 0.01 | 0.188 | 0.006 | -0.046 | -0.031 | 0.036 | 0.15 | 0.287 (active) | 0.066 | -0.071 | 0.017 | -0.009 | 0.063 | 0.061 | -0.063 | 0.194
15 | GLB1 (UniProt P16278) | 0.002 | -0.033 | 0.009 | -0.015 | -0.078 | -0.015 | 0.031 | 0.045 | 0.024 | 0.006 | 0.024 | -0.221 (active) | -0.074 | 0.007 | -0.022 | 0 | 0.036 | -0.004 | 0.013 | -0.255 (active)
16 | GTF3A (UniProt Q92664) | 0.092 | -0.138 | 0.067 | -0.018 | 0.014 | -0.225 | -0.139 | -0.006 | 0.099 | -0.042 | -0.002 | -0.145 | 0.015 | 0.078 | 0.019 | 0.023 | -0.025 | 0.023 | -0.001 | 

— the supplement of paper PMC10849652
